# Measured values as given in PMC5540273 (PLoS ONE, 2017).
# How the values were obtained:
# Settings in all cases: concentration: 1 μM, replicates: in singlicate; n = 1
# [1] = system: PRKCD
# [2] = system: PRKCE
# [3] = system: PRKCH
# [4] = system: PRKCI
# [5] = system: PRKCQ
# [6] = system: PRKD1
# [7] = system: PRKD2
# [8] = system: PRKD3
# [9] = system: PRKG1
# [10] = system: PRKG2
# [11] = system: T1, PRKR
# T1 construct: gene EIF2AK2
# [12] = system: PRKX
# [13] = system: PRP4
# [14] = system: T2, PYK2
# T2 construct: gene PTK2B
# [15] = system: QSK
# [16] = system: RAF1
# [17] = system: RET
# [18] = system: RIOK1
# [19] = system: RIOK2
# [20] = system: RIOK3
# 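Note: KINOMEscan kinase panel screen.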
SMILES,%Inh [1] [%],%Inh [2] [%],%Inh [3] [%],%Inh [4] [%],%Inh [5] [%],%Inh [6] [%],%Inh [7] [%],%Inh [8] [%],%Inh [9] [%],%Inh [10] [%],%Inh [11] [%],%Inh [12] [%],%Inh [13] [%],%Inh [14] [%],%Inh [15] [%],%Inh [16] [%],%Inh [17] [%],%Inh [18] [%],%Inh [19] [%],%Inh [20] [%]
O=C(Nc1n[nH]c2nc(-c3ccco3)c(Br)cc12)c1ccc(CN2CCCC2)cc1.O=C(O)[C@H](O)[C@@H](O)C(=O)O [SB-742352],0,2,17,0,0,0,30,0,0,0,0,0,0,42,0,17,28,0,0,0
N#Cc1ccc(Oc2ccc(Nc3ncnc4cc[nH]c34)cc2Cl)cc1,0,0,22,12,19,0,10,0,0,30,0,7,0,10,0,0,19,21,8,1
Nc1nc(-c2ccc3c(N)n[nH]c3c2)cc(N2CCCCC2)n1 [GSK2228768],0,0,0,6,17,0,4,6,0,8,6,35,0,0,0,7,1,64,9,28
Cl.c1ccc(Cn2ccc3cc(Nc4ncnc5ccccc45)ccc32)cc1 [GW275568],0,8,0,31,11,0,18,13,0,28,0,17,0,0,0,20,15,20,0,0
CCn1c(-c2ccncc2)nc2cnccc21 [SB-735216],0,37,12,46,8,0,4,0,2,8,0,0,18,1,27,6,0,12,20,0
CSc1nn2c(=O)cc(N3CCOCC3)nc2n1Cc1cccc(Cl)c1Cl [GSK2347225],5,6,23,27,0,0,8,0,25,0,0,23,0,31,8,6,11,34,28,19
Fc1ccc(-c2ncn(CCCNCc3ccccc3)c2-c2ccncc2)cc1,0,26,0,0,30,20,0,27,7,0,0,0,17,1,1,0,18,0,11,28
O=C(Nc1ccccc1F)NC1CCN(c2ccnc(Nc3ccc(F)cc3)n2)C1 (stereo not drawn) [GSK1379722],0,13,30,10,23,0,0,0,0,0,0,17,27,0,15,19,8,24,0,15
Clc1ccc(-c2cc(-c3c[nH]nc3-c3ccccn3)ccn2)cc1 [GW681251],0,26,4,0,0,56,31,25,0,10,11,12,9,0,0,4,27,19,2,0
CN1c2ccc(-c3ccc(C(=O)NCCO)cc3)cc2-c2[nH]ncc2S1(=O)=O,26,12,8,0,1,0,34,0,61,9,1,0,0,6,5,0,13,30,22,17
CCc1nc(-c2cccc(N(C)S(=O)(=O)c3ccccc3)c2)c(-c2ccnc(Nc3ccc(N4CCN(C(C)=O)CC4)nc3)n2)s1 [GSK1645895],0,0,0,0,15,3,12,9,0,0,17,23,16,0,1,18,0,17,5,15
Nc1nc(-c2cccnc2)c(-c2ccnc3ccccc23)s1 [GW684083],0,0,31,21,4,24,34,0,0,0,0,31,19,16,5,11,0,30,38,0
O=C(c1ccc(-c2cc(-c3c[nH]nc3-c3ccccn3)ccn2)cc1)N1CCCC1 [GW792479],12,0,0,100,0,0,0,0,13,0,4,0,12,7,0,43,5,10,0,19
COc1ccc(Nc2nccc(N3CCC(NC(=O)c4cccc(NC(C)=O)c4)C3)n2)cc1 (stereo not drawn) [GSK1379732],8,16,17,5,25,13,20,11,2,11,0,0,48,0,0,0,0,37,0,0
O=C(NCCCN1CCCC1=O)c1cnc(NCc2cc(Cl)ccc2Cl)nc1NC1CCNCC1,13,40,0,0,0,3,0,29,0,0,0,0,2,0,0,0,8,0,0,8
Nc1n[nH]c2nnc(-c3ccccc3)cc12 [SB-517389],0,9,23,18,0,0,0,0,0,0,0,0,33,0,0,6,88,26,0,0
CS(=O)(=O)CCNCc1ccc(-c2ccc3ncnc(Nc4ccc(OCc5ccccc5)c(Cl)c4)c3c2)o1.Cl [GW574783],0,10,27,13,20,4,12,0,0,0,0,17,12,0,2,19,0,32,6,0
CSc1ccc(NC2=C(c3ccccc3Cl)C(=O)NC2=O)cc1 [SB-342411],26,0,7,0,0,5,2,28,0,13,0,0,0,0,8,15,14,16,0,0
COc1ccc(-c2oc3ncnc(N)c3c2-c2ccc(OC)cc2)cc1 [SB-589132],0,28,4,35,0,30,0,0,0,0,0,3,64,7,6,44,11,0,0,0
CNc1nccc(-c2c(-c3ccc(F)cc3)ncn2CCCN2CCOCC2)n1 [SB-222516],1,5,0,20,0,0,0,0,14,16,0,0,0,4,19,0,7,25,0,24
Cn1ccc2ncnc(Nc3ccc(Oc4cccc(Cl)c4)c(Cl)c3)c21,30,13,3,0,60,0,30,0,0,0,0,11,11,27,2,0,10,0,18,3

SMILES,%Inh [1] [%],%Inh [2] [%],%Inh [3] [%],%Inh [4] [%],%Inh [5] [%],%Inh [6] [%],%Inh [7] [%],%Inh [8] [%],%Inh [9] [%],%Inh [10] [%],%Inh [11] [%],%Inh [12] [%],%Inh [13] [%],%Inh [14] [%],%Inh [15] [%],%Inh [16] [%],%Inh [17] [%],%Inh [18] [%],%Inh [19] [%],%Inh [20] [%]
O=C(CCO)NCCn1ccc2ncnc(Nc3ccc(Oc4cccc(C(F)(F)F)c4)c(Cl)c3)c21,0,6,0,0,0,0,5,0,13,0,0,0,8,0,0,0,0,0,0,0
FC(F)(F)c1ccc(-c2nn3ncccc3c2-c2ccnc(Nc3cccc(C(F)(F)F)c3)n2)cc1 [GW828205],16,0,0,30,0,7,6,0,5,16,0,0,0,1,0,0,0,26,0,25
FC(F)(F)c1ccc(-c2cc(-c3c[nH]nc3-c3ccccn3)ccn2)cc1 [GW599550],0,6,21,23,16,23,16,17,4,2,8,12,31,0,0,18,14,25,5,25
Nc1nc(-c2ccccn2)c(-c2ccnc3ccccc23)s1 [GW548057],0,26,9,26,3,36,25,15,17,9,1,0,66,20,0,15,23,19,0,27
COC(=O)c1c(-c2ccccc2)c2cc(Cl)ccc2c(=O)n1Cc1ccc(S(C)(=O)=O)cc1,0,0,0,8,19,33,0,0,0,12,0,16,1,0,0,49,2,0,29,0
Clc1cc(Nc2ncnc3cc[nH]c23)ccc1OCc1ccccn1,13,8,0,9,34,0,3,0,10,22,0,13,19,9,0,17,17,24,42,0
Fc1cccc(COc2ccc(Nc3ncnc4sc(-c5ccc[nH]5)cc34)cc2Cl)c1 [GW707818],0,14,100,9,0,26,54,0,0,10,3,4,25,0,0,18,14,22,0,40
COc1ccc(NC(=O)c2ccc(-c3cc(-c4nnc(C)o4)ccc3C)cc2)cc1 [GW595885],0,4,8,0,9,2,0,0,4,0,0,5,18,0,21,6,28,12,0,0
Oc1ccc2ncnc(Nc3ccc(OCc4ccccc4)cc3)c2c1 [GI262866],0,0,6,27,15,0,0,30,0,0,0,11,26,0,10,18,12,18,4,10
COc1ccc(Nc2nccc(N3CCC(NC(=O)Nc4ccc5c(c4)OCO5)C3)n2)cc1 (stereo not drawn) [GSK1379745],8,10,12,25,2,1,0,25,20,0,0,19,23,27,8,22,9,28,5,35
Clc1cccc(-c2nc(Nc3ccncc3)c3ccccc3n2)c1 [GW873004],24,16,50,17,0,47,45,44,16,7,0,12,50,4,0,46,0,40,0,46
Fc1cccc(COc2ccc(Nc3ncnc4cc[nH]c34)cc2Cl)c1,14,0,0,12,10,0,25,0,2,13,0,19,34,2,9,4,5,21,15,20
NC(=O)c1sc(-n2cnc3ccccc32)cc1OCc1ccccc1F [GSK1024306],0,12,17,0,0,0,7,0,12,0,0,3,2,40,0,0,24,77,79,65
COc1cc2c(Nc3cccc(NC(=O)c4ccccc4)c3)ncnc2cc1OCCCN1CCOCC1 [GSK223810],18,13,10,8,22,2,4,5,8,0,0,7,2,24,0,16,90.8,38,10,24
C[C@H]1CC[C@@H](C(=O)Nc2ccccc2)CN1c1cc(-c2ccc3c(N)n[nH]c3c2)nc(N)n1 [GSK2283293],0,0,24,24,4,0,4,0,0,4,0,8,2,20,10,6,0,42,8,31
O=C(Nc1ccccc1)Nc1ccc(Oc2ccc3nccn3n2)cc1,10,0,0,19,0,24,6,0,13,0,0,0,0,0,0,31,0,49,0,0
Fc1cccc(COc2ccc(Nc3ncnc4nn5ccccc5c34)cc2Cl)c1 [GW689066],0,0,0,25,7,0,0,0,0,0,0,2,0,0,0,4,0,20,0,0
Cl.Cl.c1ccc(-c2cc3ccncc3cc2OC2CCNCC2)cc1 [GSK1122999],33,82,86,21,21,15,7,0,0,0,0,34,0,10,7,12,28,33,0,45
Cl.O=S(=O)(c1cccc(F)c1)c1ccc(Nc2ncnc3cc(Br)sc23)cc1Cl [GSK306886],0,45,0,0,0,7,13,4,0,23,0,24,13,0,0,10,97.9,9,3,22
CC(C)(C)OC(=O)NC1CCCN(c2cc(-c3ccc4c(N)n[nH]c4c3)nc(N)n2)C1 (stereo not drawn) [GSK2286096],0,12,0,0,0,0,15,0,0,70,0,21,0,0,5,7,0,23,27,23
Nc1nccc2scc(-c3ccc4c(c3)CCN4C(=O)Cc3cc(F)ccc3F)c12 [GSK2587663],0,0,16,1,24,0,18,16,9,2,0,1,10,6,16,18,65,25,3,0
